Test results taken from PubChem BioAssay.
Activity calls are given as the source filed them. No rule for the calls is given here.

These molecules were tested against Pantothenate synthetase (Mycobacterium tuberculosis (strain ATCC 25618 / H37Rv)) (UniProt P9WIL5) (assay: Recombinant Mtb pantothenate synthetase (PanC) inhibitors, coupled enzyme, confirmatory (AID 375;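 also: 0% = full reaction with vehicle and 100% = no enzyme background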)). Settings: coupled enzyme assay; at 10 µM, active compounds read high.
Sequence of Pantothenate synthetase (Mycobacterium tuberculosis (strain ATCC 25618 / H37Rv)) (P9WIL5 whole entry, looked up): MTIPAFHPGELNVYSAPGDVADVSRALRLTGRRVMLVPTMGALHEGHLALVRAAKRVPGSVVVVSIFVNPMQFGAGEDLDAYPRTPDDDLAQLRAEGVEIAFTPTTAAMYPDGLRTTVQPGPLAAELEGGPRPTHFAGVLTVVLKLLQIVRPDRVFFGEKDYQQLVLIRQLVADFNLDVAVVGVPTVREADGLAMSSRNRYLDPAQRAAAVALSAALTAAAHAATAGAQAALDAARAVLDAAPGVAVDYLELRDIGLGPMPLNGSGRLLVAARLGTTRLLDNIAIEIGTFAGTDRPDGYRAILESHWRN

**Q.** Which inhibition does the source give for CSC1=NCCN1C(=O)c1ccc(S(=O)(=O)N2CCCC2)cc1 here?
**A.** Its inhibition is 0% (inactive).

**Q.** COc1cc(C2C(C#N)=C(C)NC3=C2C(=O)CC(C)(C)C3)ccc1O (stereo not drawn) was tested. Which inhibition did it give?
**A.** The inhibition was 0% (inactive).

**Q.** With CC1(C)CC(=O)C=C(NCc2ccncc2)C1 as the molecule, how does the inhibition read?
**A.** Its inhibition is 0% (inactive).

**Q.** O=C(CSc1nnc(-c2ccccc2)o1)N1CCN(c2ccccc2)CC1 was tested. Which inhibition did it give?
**A.** The inhibition was 0% (inactive).

**Q.** How did the inhibition turn out when COc1ccc(CCNC(=O)CSc2nnnn2-c2ccccc2OC)cc1OC was run?
**A.** Its inhibition is 5% (inactive).

**Q.** For C1CCc2nnc(-c3nnc4n3CCCCC4)n2CC1, which inhibition is on record?
**A.** Its inhibition is 10% (inactive).

**Q.** With COc1ccc(N2C(=O)CC(N3CCN(c4ccccc4F)CC3)C2=O)cc1 (stereo not drawn) as the molecule, how does the inhibition read?
**A.** The inhibition was 0% (inactive).

**Q.** For c1cc(CNc2ccc3c(c2)OCO3)ccn1, which inhibition is on record?
**A.** The inhibition was 0% (inactive).

**Q.** Which inhibition does the source give for COC(=O)c1sc(NC(=O)c2ccoc2C)nc1C here?
**A.** Its inhibition is 0% (inactive).

**Q.** Which inhibition does the source give for CCN(CC)CCNC(=O)c1ccc(N2CCCCC2)c(NS(=O)(=O)c2ccc(C)cc2)c1 here?
**A.** The inhibition was 12% (inactive).

**Q.** Which inhibition does the source give for COC(=O)Nc1sc2c(c1C(N)=O)CCCCCC2 here?
**A.** The inhibition was 2% (inactive).

**Q.** Which inhibition does the source give for O=S(=O)(NCCc1ccncc1)c1cc(Br)ccc1F here?
**A.** Its inhibition is 0% (inactive).

**Q.** How did the inhibition turn out when N=c1c(C(=O)NCc2ccc(F)cc2)cc2c(=O)n3ccccc3nc2n1CCCN1CCOCC1 was run?
**A.** The inhibition was 0% (inactive).

**Q.** COc1ccc(OCCOC(=O)c2cccc(-n3cnnn3)c2)cc1 was tested. Which inhibition did it give?
**A.** Its inhibition is 0% (inactive).

**Q.** For CCOC(=O)C1=C(c2ccccc2)N2CCN=C2S1, which inhibition is on record?
**A.** The inhibition was 3% (inactive).

**Q.** For COc1cc(=O)[nH]c(SCc2c(F)c(F)c(F)c(F)c2F)n1, which inhibition is on record?
**A.** Its inhibition is 2% (inactive).

**Q.** Cc1onc(-c2c(Cl)cccc2Cl)c1C(=O)NCCCN1CCOCC1 was tested. Which inhibition did it give?
**A.** The inhibition was 1% (inactive).

**Q.** With COc1ccccc1-n1cnc2cc(NS(=O)(=O)c3ccccc3)ccc21 as the molecule, how does the inhibition read?
**A.** Its inhibition is 0% (inactive).
